Shown are actives, neighbours in structure and some others; about 11% of the full set was active somewhere.
G9a block – blocks human histone lysine methyltransferase G9a. G9a H3K9 monomethylation, AlphaScreen, 2 h. Potency, µM (titrated, usually from 102 µM), hits mostly inhibitors. hit rate 8.8% among 350,000; also: nearly all actives have a fitted effect of over 75% in size
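G9a (20 nM) was preincubated 15 min with compound, then reacted 2 h at room temperature with 500 nM biotin-H3K9 peptide and 20 µM SAM. Monomethyl-H3K9 detected by AlphaScreen using anti-H3K9me1 antibody.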
VDR inh – blocks the human vitamin D receptor. P11473. hit rate 0.93% among 400,000. Potency, µM, usual class: inhibitors. VDR-SRC2-3 peptide fluorescence polarization, 2 h
Target sequence (P11473 whole entry, looked up): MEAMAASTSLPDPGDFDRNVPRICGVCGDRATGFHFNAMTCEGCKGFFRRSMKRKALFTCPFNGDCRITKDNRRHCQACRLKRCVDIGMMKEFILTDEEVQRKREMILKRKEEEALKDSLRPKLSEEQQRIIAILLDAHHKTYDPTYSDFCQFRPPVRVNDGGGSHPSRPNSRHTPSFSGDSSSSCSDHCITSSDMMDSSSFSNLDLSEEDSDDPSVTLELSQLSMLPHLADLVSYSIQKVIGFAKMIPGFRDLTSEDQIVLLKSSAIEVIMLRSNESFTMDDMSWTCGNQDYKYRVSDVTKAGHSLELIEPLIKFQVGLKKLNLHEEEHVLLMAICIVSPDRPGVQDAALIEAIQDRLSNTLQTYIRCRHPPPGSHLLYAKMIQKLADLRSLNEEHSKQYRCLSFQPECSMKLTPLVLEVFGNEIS
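After 23 nl compound addition and a short centrifugation, plates sat for 2 hours at ambient temperature; polarization of fluorescence then indicated loss of VDR binding to peptide SRC2-3.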
PLK1 PBD inh – PLK1 (human) polo-box domain binding inhibition. hit rate 2.8% among 360,000. Plk1 PBD binding of FITC phosphopeptide, fluorescence polarization. P53350. Potency, µM, usual class: inhibitors. AID 720504; also: series mostly up to about 57 µM; nearly all actives have a fitted effect of over 65% in size
JMJD2A Tudor inh – blocks the human JMJD2A Tudor domain. Potency, µM (top dose mostly 114 µM), most hits filed as inhibitors. hit rate 4.4% among 390,000. O75164. AlphaScreen JMJD2A-Tudor / H3K4me3 peptide binding. AID 504339; also: nearly all actives have a fitted effect of over 50% in size
BAZ2B block – inhibitors of human BAZ2B bromodomain | AlphaScreen BAZ2B-H3K14Ac peptide displacement | hit rate 4.4% among 360,000 | Potency, µM (titrated, usually from 114 µM), most hits filed as inhibitors; also: nearly all actives have a fitted effect of over 60% in size
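Compounds, titrated to a top concentration of 110 uM, were incubated 30 min at room temperature with preformed BAZ2B/acetyl-K14 H3 peptide complex (50 nM each). Proximity signal was measured by AlphaScreen after 20 min with beads.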
HP1b binding inh – HP1-beta chromodomain-methylated histone interaction inhibition; P83916; AlphaScreen HP1-beta / biotin-H3K9me3 peptide binding; Potency, µM (series often up to 114 µM), most hits filed as inhibitors; hit rate 0.56% among 390,000; also: nearly all actives have a fitted effect of over 70% in size
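Compound inhibition of the preformed complex between 50 nM HP1-beta and 50 nM biotinylated H3K9me3 peptide was read by AlphaScreen. Buffer was PBS pH 7.4 with 0.01% Tween-20. Incubations ran 30 min at room temperature, with 10 ug/mL donor/acceptor beads.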
TbPYK confirm – confirmation of Trypanosoma brucei pyruvate kinase inhibitors. hit rate 67% among 890. Potency, µM (titrated, usually from 76.9 µM), most hits filed as inhibitors. AID 720569. recombinant TbPYK, Kinase-Glo ATP luminescence. shares compounds with PLK1 PBD inh; also: nearly all actives have a fitted effect of over 70% in size
TbPYK orthogonal – orthogonal confirmation of Trypanosoma brucei pyruvate kinase inhibitors. AID 720584. hit rate 62% among 890. recombinant TbPYK, ADP-Glo luminescence, 60 min. Potency, µM (top dose mostly 76.9 µM), hits mostly inhibitors. shares compounds with PLK1 PBD inh; also: nearly all actives have a fitted effect of over 75% in size
Numbers stand for hits; – = inactive; ? = inconclusive; · = no result shown; [ ] = another dose, or the depositor's remark. Calls follow the shape of the dose curve; as a rule, active = well fitted curve in the direction sought with a large enough effect; inconclusive = small, poorly fitted or top-dose-only effect, or another doubt; inactive = no such curve, though single readings can be large; an effect the other way counts as inactive or inconclusive.

SMILES | G9a block | VDR inh | PLK1 PBD inh | JMJD2A Tudor inh | BAZ2B block | HP1b binding inh | TbPYK confirm | TbPYK orthogonal
Fc1ccc(CN2CCN(c3ccc(Cl)cc3)CC2)cc1 | – | – | – | – | – | – | · | ·
CC(=O)n1cc(C=C2C(=O)NC(=O)NC2=O)c2ccccc21 | 10µM | ? | 4.23µM | ? | – | – | 22.4µM | 35.5µM
O=C1NC(=O)N(c2ccc(F)cc2)C(=O)/C1=C/c1ccsc1 | 14.1µM | ? | 6.7µM | – | – | – | ? | –
O=C(Oc1ccc2cc(Br)ccc2c1)N1CCCCCC1 | – | · | · | · | – | · | · | ·
O=C(Cc1ccccc1)N1CCN(Cc2c[nH]c3ccccc23)CC1 | – | – | – | – | – | – | · | ·
O=C1NC(=O)C(=Cc2ccsc2)C(=O)N1 | – | – | 6.7µM | – | – | – | 14.1µM | ?
O=[N+]([O-])OC1CO[C@H]2C(O[N+](=O)[O-])COC12 (some centres undefined) | –[2.33 µM] | – | · | · | · | · | · | ·
COC(=O)C1=C(C(=O)OC)C2OC1c1cc3ccccc3cc12 | · | 8.91µM | 2.99µM | 89.1µM | · | – | 10µM | 12.6µM
CCC12C=CCN3CCC4(c5ccc(OC)cc5N(C)C4[C@@](O)(C(=O)OC)C1OC(C)=O)C32 (some centres undefined) | · | – | · | · | · | · | · | ·
CNC(=S)N(C)CCc1cc2c(c(OC)c1/C=C1/C(=O)NC(=O)N(C)C1=O)OCO2 | – | – | ? | – | – | – | · | ·
COc1ccc(CCNCc2ccccc2F)cc1OC | – | – | – | – | – | – | · | ·
O=C1NC(=O)C(=Cc2csc3ccccc23)C(=O)N1 | 8.91µM | 35.5µM | 2.12µM | – | ? | – | 15.8µM | 31.6µM
O=C1NC(=O)C(=Cc2cccs2)C(=O)N1 | · | ? | 2.67µM | – | · | – | 14.1µM | 31.6µM
Cc1ccc(C)c(S(=O)(=O)Nc2ccc3c(c2)CCCN3C(=O)c2cccs2)c1 | ? | – | · | – | – | – | · | ·
NCCNCCNCCNCCN | – | – | · | · | · | · | · | ·
Cc1ccc(-n2c(O)c(C=NCc3ccccn3)c(=O)[nH]c2=S)cc1 | · | – | – | – | – | – | · | ·
O=C1NC(=O)N(c2cccc(Br)c2)C(=O)/C1=C/c1ccsc1 | 10µM | ? | 2.38µM | – | – | – | ? | ?
N#CCCN | – | – | · | · | · | · | · | ·
C=CCC1C(=O)NC(=S)NC1=O | 8.91µM | 89.1µM | 29.9µM | 89.1µM | – | – | 0.562µM | 1.78µM
NC(=O)c1cccn(Cc2ccc(C(F)(F)F)cc2)c1=O | – | – | – | –[11.4 µM] | – | – | · | ·
CN1C(=O)NC(=O)/C(=C/c2ccc([N+](=O)[O-])o2)C1=O | · | 70.8µM | 4.74µM | 22.4µM | 50.1µM | 50.1µM | 8.91µM | ?

Source: PubChem BioAssay (National Center for Advancing Translational Sciences (NCATS))
